Results from the supplement of paper PMC6555819.

Key:
Test in all cases: PBM binding z-score (relative to random genomic background probes); higher = stronger binding; sequences stand for … in GC…GCGATTGACAGCGTAGAATGAAGG
[1] = system: PPARg:RXRa DBDmut IVT, anti-RXR (DBD mutation: RXRa K156A/R161A, NR concentration 270 nM, RXRa partner concentration 90 nM)
How it was run: (§1)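 Scanned fluorescence from custom Agilent 4×180K protein-binding microarrays was regression-normalized. Binding z-scores use random background probes as reference. Ligand-free nuclear receptor dimers were incubated on the arrays for 1 h and detected with antibodies against each partner (one per run).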

[2] = system: PPARg:RXRa IVT, anti-PPARg (NR concentration 270 nM, RXRa partner concentration 90 nM)
How it was run: as §1

[3] = system: PPARg DBDmut:RXRa IVT, anti-PPARg (DBD mutation: PPARg1 K132A/R137A, NR concentration 270 nM, RXRa partner concentration 90 nM)
How it was run: as §1

[4] = system: PPARg DBDmut IVT, anti-PPARg (DBD mutation: PPARg1 K132A/R137A, NR concentration 270 nM)
How it was run: as §1

[5] = system: PPARg homodimer (NR concentration 180 nM)
How it was run: as §1

[6] = system: PXR:RXRa (NR concentration 270 nM, RXRa partner concentration 90 nM)
How it was run: as §1

[7] = system: PXR homodimer (NR concentration 270 nM)
How it was run: as §1

[8] = system: RARa:RXR (NR concentration 270 nM, RXRa partner concentration 90 nM)
How it was run: as §1

[9] = system: RARa homodimer (NR concentration 270 nM)
How it was run: as §1

[10] = system: RARb:RXRa (NR concentration 270 nM, RXRa partner concentration 90 nM)
How it was run: as §1

[11] = system: RARb homodimer (NR concentration 270 nM)
How it was run: as §1

[12] = system: RARg:RXRa (NR concentration 270 nM, RXRa partner concentration 90 nM)
How it was run: as §1

[13] = system: RARg homodimer (NR concentration 270 nM)
How it was run: as §1

[14] = system: RXRa DBDmut IVT, anti-RXR (DBD mutation: RXRa K156A/R161A, NR concentration 90 nM)
How it was run: as §1

[15] = system: RXRa homodimer (NR concentration 180 nM)
How it was run: as §1

[16] = system: THRa:RXRa (NR concentration 90 nM, RXRa partner concentration 90 nM)
How it was run: as §1

[17] = system: THRa homodimer (NR concentration 90 nM)
How it was run: as §1

[18] = system: VDR homodimer (NR concentration 270 nM)
How it was run: as §1

Sequence | PBM binding z-score [1] | PBM binding z-score [2] | PBM binding z-score [3] | PBM binding z-score [4] | PBM binding z-score [5] | PBM binding z-score [6] | PBM binding z-score [7] | PBM binding z-score [8] | PBM binding z-score [9] | PBM binding z-score [10] | PBM binding z-score [11] | PBM binding z-score [12] | PBM binding z-score [13] | PBM binding z-score [14] | PBM binding z-score [15] | PBM binding z-score [16] | PBM binding z-score [17] | PBM binding z-score [18]
GCTCAGAGGACAAGGTCAGAGCTTTGTCCGTAGA | 0.92 | 0.924 | -1.05 | -1.28 | 0.348 | 1.74 | -0.21 | 2.17 | -0.133 | 3.78 | 3.68 | 3.51 | 4.41 | 1.18 | 2.64 | 3.08 | 1.34 | 0.78
ATATGTAGGTTAAGGGTCATTCCGGTTGGTTCGC | 7.18 | 7.95 | 2.74 | 3.31 | 3.95 | 5.32 | 1.33 | 5.86 | 1.66 | 3.58 | 3.85 | 4.63 | 3.26 | 2.44 | 5.95 | 3.49 | 1.62 | 4.26
CCGACTCGGGCAAGGTTACCATAACGCACAGCCA | 0.68 | 0.196 | -0.901 | -1.26 | -0.121 | 0.246 | -0.0787 | 0.655 | -0.459 | 1.33 | 1.08 | 1.01 | 0.939 | -0.233 | 1.11 | 1.19 | 0.176 | -0.43
TCGAGTAGGTTAGTCGGGGCATTTAGCCAACATA | 2.28 | 1.85 | -0.436 | -0.412 | 0.35 | 0.275 | -0.067 | 0.501 | -0.283 | 0.582 | 0.426 | 0.175 | -0.0384 | 0.477 | 0.261 | 1.12 | -0.042 | 0.418
GCGACTGCGGCAAAGCAGGTTACCATAAGGTTGG | -0.386 | -0.26 | -0.756 | -1.23 | -0.726 | -0.186 | -0.666 | 0.143 | -1.11 | -0.06 | 0.0926 | -0.183 | -0.487 | -0.499 | -0.0388 | 0.953 | -0.402 | -0.315
TCATATAGGTAAACAGATGAAAGTCCGTAAGTTA | 3.98 | 2.76 | 1.5 | 0.808 | 0.603 | 0.869 | 0.583 | 0.622 | 1.28 | 0.483 | 0.099 | 0.636 | 0.431 | 1.38 | 0.703 | 0.419 | -0.0722 | 0.455
AGTCAAAGTACATCTAGGTAACGTAAGATATGCT | 0.968 | 2.23 | 0.568 | 1.11 | -0.552 | -0.0859 | 0.334 | -0.223 | 0.0853 | 0.801 | -0.123 | 0.265 | 0.944 | 0.854 | 0.346 | 0.814 | -0.353 | 0.155
ACTAGCAGGCCAAGTTTGGGTCATTCAAACAAAG | 0.974 | 1.1 | -0.68 | -0.939 | 0.745 | 1.08 | -0.0146 | 1.73 | -0.276 | 1.69 | 2.24 | 2.22 | 1.29 | -0.125 | 0.803 | 2.55 | 0.849 | 0.69
TCTATTAGTTTAAGGGCAACCGACGAGTCCGTTT | 2.37 | 0.624 | 0.439 | 1.5 | 1.46 | 1.39 | 1.67 | 1.39 | 1.3 | 2.22 | 2.12 | 0.831 | 1.17 | 1.94 | 0.958 | 2.69 | 2.56 | 2.78
ACAGACAGGTGATGAAGGTAACTCAGGCTATCAT | 0.422 | 0.692 | 0.619 | 0.238 | 0.146 | -0.153 | 0.282 | 0.117 | 0.425 | 0.236 | 0.446 | 0.303 | 0.521 | -0.295 | 0.205 | 0.774 | 0.267 | -0.205
ATCTCTAGGTAAGACTCAGTTCACTGAAGAACGC | 1.88 | 1.2 | 0.951 | 1.23 | 0.997 | 1.71 | 1.12 | 1.01 | 0.789 | 0.577 | 0.746 | 0.678 | 0.541 | 0.822 | 0.497 | 1.29 | 0.792 | 2.32
CCTACTAGGTCAATGGTCAGCTAAAGCAGCTCGC | 7.63 | 7.77 | 2.1 | 1.05 | 2.62 | 1.26 | 0.377 | 1.95 | 0.521 | 3.89 | 3.28 | 3.39 | 4.16 | 1.71 | 2.26 | 2.47 | 0.868 | 0.437
TGAATGATGTTATAAGATCAGGGAACGTTGCAAA | -1.12 | -0.0889 | 0.204 | 0.597 | -0.0286 | -0.22 | -0.193 | 0.123 | 0.481 | -0.32 | -0.648 | 0.116 | 0.244 | -1.01 | 0.153 | -0.185 | -0.281 | -0.22
ATCTCTAGGTAAAAGTTCAGTGATTCCCGAGGAT | 2.14 | 3.78 | 1.64 | 0.678 | 1.31 | 1.97 | 1.49 | 1.61 | 0.97 | 2.32 | 2.44 | 1.69 | 2.11 | 0.773 | 1.47 | 1.2 | 0.435 | 1.8
CCAACTAGGTCATCCAGGACAGTGAATACATTGA | 7.67 | 7.53 | 1.61 | 1.62 | 2.3 | 1.94 | 1.63 | 2.35 | 1.24 | 3.89 | 3.44 | 3.88 | 4.83 | 2.49 | 2.77 | 3.79 | 2.61 | 2.63
